Results: PubChem BioAssay (Tox21)
Values joined by “and” are separate entries in the source; they are usually repeats but may differ in a detail not shown here. Identical values can stand only once. Records with an inconclusive call do not appear. A call without a number means that no potency is given here. Active and inactive are the calls of the source. Calls follow the shape of the dose curve; as a rule, active = well fitted curve in the direction sought with a large enough effect in the repeat runs; inconclusive = weak or mixed curves; inactive = no such curve, though single readings can be large; an effect the other way counts as inactive or inconclusive.

assay: qHTS assay to identify small molecule HDAC inhibitors (AID 1259364); settings: HCT-116 HDAC-Glo I/II luminescence, 2 h; series mostly up to 92.4 µM; also: nearly all actives have a fitted effect of over 45% in size; also: potency is read from the fitted curve at half-maximal effect
Method in brief: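 Luminescence from a cell-permeant luminogenic class I/II HDAC substrate reports endogenous deacetylase activity in intact HCT-116 cells treated with compounds for 2 h.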

SMILES | Potency
CC(=O)Oc1ccccc1C(=O)O | inactive
COc1ccccc1O | inactive
COCCOCCOC | inactive
COCC(C)N (stereo not drawn) | inactive
NCCNc1cccc2ccccc12 | inactive
C/C=C/c1ccc(O)c(OC)c1 | inactive
Cc1cccc(Nc2cc(Cl)nc(SCC(=O)O)n2)c1C | inactive
CCCCCCCCCCCCCC(=O)OC(C)C | inactive
COc1cc(C=O)ccc1O | inactive
COc1ccc(C(=O)c2ccccc2)c(O)c1 | inactive
C1CNCCN1 | inactive
COc1cc(O)c(C(=O)c2ccccc2)cc1S(=O)(=O)O | inactive
NC(N)=NC(N)=NCCc1ccccc1 | inactive
CC1=NN(c2ccccc2)C(=O)C1 | inactive
NC(=O)N1c2ccccc2C=Cc2ccccc21 | inactive
NC(=O)N/N=C/c1ccc([N+](=O)[O-])o1 | inactive
CN(C)Cc1cc(CN(C)C)c(O)c(CN(C)C)c1 | inactive
Cc1ccc(O)c(-n2nc3ccccc3n2)c1 | 1.08 µM (active) and 2.17 µM (active) and 1.5 µM (active)
COC(=O)c1ccc(O)cc1 | inactive
c1ccc2[nH]c(-c3cscn3)nc2c1 | 9.75 µM (active) and 486 nM (active) and 1.19 µM (active)
O=C1OC(c2ccc(O)cc2)(c2ccc(O)cc2)c2ccccc21 | inactive
OCCCc1ccccc1 | inactive
NC(=O)OCC(COC(N)=O)c1ccccc1 | inactive

assay: qHTS assay to identify small molecule HDAC inhibitors - cell viability counter screen (AID 1259365); settings: HCT-116 viability, CellTiter-Glo ATP luminescence, 2 h; series mostly up to 92.4 µM; also: nearly all actives have a fitted effect of over 50% in size
Method in brief: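 Counter screen in wild-type HCT-116 cells: compounds dissolved in DMSO are pin-transferred onto overnight-plated cells and left 2hr at 37C. ATP-based CellTiter-Glo luminescence then measures viable cells.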

SMILES | outcome
CC(=O)Oc1ccccc1C(=O)O | inactive
COc1ccccc1O | inactive
COCCOCCOC | inactive
COCC(C)N (stereo not drawn) | inactive
NCCNc1cccc2ccccc12 | inactive
C/C=C/c1ccc(O)c(OC)c1 | inactive
Cc1cccc(Nc2cc(Cl)nc(SCC(=O)O)n2)c1C | inactive
CCCCCCCCCCCCCC(=O)OC(C)C | inactive
COc1cc(C=O)ccc1O | inactive
COc1ccc(C(=O)c2ccccc2)c(O)c1 | inactive
C1CNCCN1 | inactive
COc1cc(O)c(C(=O)c2ccccc2)cc1S(=O)(=O)O | inactive
COc1ccc(O)cc1 | inactive
CC(O)COc1ccccc1 (stereo not drawn) | inactive
NC(N)=NC(N)=NCCc1ccccc1 | inactive
CC1=NN(c2ccccc2)C(=O)C1 | inactive
O=c1c(-c2ccc(O)cc2)coc2cc(O)cc(O)c12 | inactive
NC(=O)N1c2ccccc2C=Cc2ccccc21 | inactive
Cc1cccc(C)c1O | inactive
NC(=O)N/N=C/c1ccc([N+](=O)[O-])o1 | inactive
C[C@]12CC[C@@H]3c4ccc(O)cc4C[C@@H](CCCCCCCCCS(=O)CCCC(F)(F)C(F)(F)F)[C@H]3[C@@H]1CC[C@@H]2O (stereo partly drawn) | inactive
CC(=O)c1ccc(S(=O)(=O)NC(=O)NC2CCCCC2)cc1 | inactive
CN(C)Cc1cc(CN(C)C)c(O)c(CN(C)C)c1 | inactive
Cc1ccc(O)c(-n2nc3ccccc3n2)c1 | inactive
COC(=O)c1ccc(O)cc1 | inactive
c1ccc2[nH]c(-c3cscn3)nc2c1 | inactive
O=C1OC(c2ccc(O)cc2)(c2ccc(O)cc2)c2ccccc21 | inactive
OCCCc1ccccc1 | inactive
NC(=O)OCC(COC(N)=O)c1ccccc1 | inactive
COc1cc2c(c(OC)c1OC)-c1ccc(OC)c(=O)cc1[C@@H](NC(C)=O)CC2 | inactive
